Eight compounds from ChEMBL document CHEMBL3988442, “University of Dundee, Small-Polar-MMV Screening Library” (2021) can be followed below.

What all share (parameters): scale not given: direction of the effect not stated beside the values
Test [1] has as its target Protein translocase subunit SecA (Escherichia coli (strain K12)) (UniProt P10408). Kind of test: Assay to Identify E. coli SecA ATPase Inhibitors. In kind it is functional. Particulars: 30 µM.
In test [2] the target is T1, Ubiquitin-activating enzyme e1, putative (Leishmania donovani (strain BPK282A1)) (UniProt E9BSI1).
T1 sequence (whole entry): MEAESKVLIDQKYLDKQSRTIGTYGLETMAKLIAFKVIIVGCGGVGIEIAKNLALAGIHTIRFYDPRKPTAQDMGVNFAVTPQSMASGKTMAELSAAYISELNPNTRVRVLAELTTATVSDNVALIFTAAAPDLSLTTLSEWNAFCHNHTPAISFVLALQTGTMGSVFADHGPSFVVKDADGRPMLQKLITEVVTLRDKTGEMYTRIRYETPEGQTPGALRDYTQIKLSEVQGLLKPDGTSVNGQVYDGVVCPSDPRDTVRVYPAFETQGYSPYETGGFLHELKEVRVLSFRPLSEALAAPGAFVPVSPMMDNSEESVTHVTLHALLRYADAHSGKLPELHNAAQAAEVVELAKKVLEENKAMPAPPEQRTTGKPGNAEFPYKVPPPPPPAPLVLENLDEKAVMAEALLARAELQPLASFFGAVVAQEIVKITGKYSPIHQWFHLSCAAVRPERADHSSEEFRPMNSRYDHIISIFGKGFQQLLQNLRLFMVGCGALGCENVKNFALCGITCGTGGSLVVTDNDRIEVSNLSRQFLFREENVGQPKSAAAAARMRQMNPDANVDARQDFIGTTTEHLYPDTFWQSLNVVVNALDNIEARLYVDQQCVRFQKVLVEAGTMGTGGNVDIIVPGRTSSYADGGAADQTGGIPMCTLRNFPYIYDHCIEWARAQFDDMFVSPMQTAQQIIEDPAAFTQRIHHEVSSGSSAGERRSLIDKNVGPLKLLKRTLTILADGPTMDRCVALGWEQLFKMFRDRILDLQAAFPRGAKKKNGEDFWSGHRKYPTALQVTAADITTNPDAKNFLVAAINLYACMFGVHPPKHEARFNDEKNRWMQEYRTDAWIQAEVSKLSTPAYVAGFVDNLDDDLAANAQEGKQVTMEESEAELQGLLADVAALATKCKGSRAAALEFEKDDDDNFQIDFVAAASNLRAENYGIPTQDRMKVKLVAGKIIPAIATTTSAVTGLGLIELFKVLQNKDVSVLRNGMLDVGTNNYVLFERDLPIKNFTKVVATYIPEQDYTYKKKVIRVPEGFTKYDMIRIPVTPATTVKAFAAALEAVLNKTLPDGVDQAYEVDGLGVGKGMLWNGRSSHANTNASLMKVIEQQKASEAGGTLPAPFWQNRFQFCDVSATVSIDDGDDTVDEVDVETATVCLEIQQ
Kind of test: Leishmania donovani Ubiquitin Activating Enzyme (LdE1). It is filed as functional. Particulars: 30 µM.

Test [3] concerns the target AMP-activated protein kinase, AMPK (Homo sapiens) (UniProt P54646+O43741+P54619+Q9UGJ0+Q9Y478+Q13131+Q9UGI9). Kind of test: AMP-dependent Kinase enzyme assay. An in vitro enzyme assay that detects ADP turnover that is directly proportional to AMPK activity. This uses naive AMPK that is activated during the assay with MK-8722. In kind it is functional. Particulars: 30 µM.

Test [4] has as its target Sialic acid-binding Ig-like lectin 9 (Homo sapiens) (UniProt Q9Y336). Kind of test: Hs-Siglec9 ALPHAscreen SOP 20170721. Particulars: 10 µM. (Alpha assays give light when donor and acceptor beads are brought close together.)
For test [5], the system named is Trypanosoma cruzi. Kind of test: Trypanosoma cruzi phosphomannomutase and mannose-1-phosphate guanylyltransferase assay. It is filed as functional. Particulars: 10 µM.
Test [6] concerns the target T2, Arginase-2, mitochondrial (Homo sapiens) (UniProt P78540).
T2 sequence (whole entry): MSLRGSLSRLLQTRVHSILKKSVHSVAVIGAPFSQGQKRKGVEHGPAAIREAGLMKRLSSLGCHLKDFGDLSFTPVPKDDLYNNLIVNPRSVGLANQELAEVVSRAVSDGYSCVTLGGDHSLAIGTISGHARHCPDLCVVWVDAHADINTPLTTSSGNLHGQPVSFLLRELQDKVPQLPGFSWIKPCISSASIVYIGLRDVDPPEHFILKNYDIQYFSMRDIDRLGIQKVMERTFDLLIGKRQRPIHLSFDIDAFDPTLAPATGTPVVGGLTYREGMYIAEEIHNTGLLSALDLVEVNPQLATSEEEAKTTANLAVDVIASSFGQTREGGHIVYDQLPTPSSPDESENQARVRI
Kind of test: in vitro enzyme assay to detect the production of urea directly proportional to the activity of Arginase II. Note: in the data most compounds retested in dose-response had high values. It is filed as functional. Particulars: 33.3 µM.

In test [7] the target is T3, Proteasome subunit beta (Trypanosoma cruzi) (UniProt O96673).
T3 sequence (whole entry): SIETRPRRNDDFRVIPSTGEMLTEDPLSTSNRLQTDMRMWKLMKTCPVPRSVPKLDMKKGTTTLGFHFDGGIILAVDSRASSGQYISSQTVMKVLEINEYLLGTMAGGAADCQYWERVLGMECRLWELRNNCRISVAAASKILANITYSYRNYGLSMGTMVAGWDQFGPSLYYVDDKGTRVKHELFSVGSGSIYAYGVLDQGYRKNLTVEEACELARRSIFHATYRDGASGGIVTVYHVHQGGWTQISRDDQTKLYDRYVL
Kind of test: Trypanosoma cruzi proteasome chymotrypsin-like activity (TcProtChymo) assay. Note: in the data most compounds retested in dose-response had high values. In kind it is functional. The settings on record: 9.37 µM.

Test [8] is filed under the species Homo sapiens. Kind of test: To identify inhibition of the IFN signalling (Jak-Stat) pathway via expression of an eGFP reporter gene under the control of an IFN-stimulated response element (ISRE) containing MxA promoter. It is filed as functional. The settings on record: 30 µM. For orientation: In a reporter assay the amount or activity of a reporter protein is the signal.

The target in test [9] is T4, Tyrosyl-tRNA synthetase, putative (Trypanosoma cruzi (strain CL Brener)) (UniProt Q4DSP6).
T4 sequence (whole entry): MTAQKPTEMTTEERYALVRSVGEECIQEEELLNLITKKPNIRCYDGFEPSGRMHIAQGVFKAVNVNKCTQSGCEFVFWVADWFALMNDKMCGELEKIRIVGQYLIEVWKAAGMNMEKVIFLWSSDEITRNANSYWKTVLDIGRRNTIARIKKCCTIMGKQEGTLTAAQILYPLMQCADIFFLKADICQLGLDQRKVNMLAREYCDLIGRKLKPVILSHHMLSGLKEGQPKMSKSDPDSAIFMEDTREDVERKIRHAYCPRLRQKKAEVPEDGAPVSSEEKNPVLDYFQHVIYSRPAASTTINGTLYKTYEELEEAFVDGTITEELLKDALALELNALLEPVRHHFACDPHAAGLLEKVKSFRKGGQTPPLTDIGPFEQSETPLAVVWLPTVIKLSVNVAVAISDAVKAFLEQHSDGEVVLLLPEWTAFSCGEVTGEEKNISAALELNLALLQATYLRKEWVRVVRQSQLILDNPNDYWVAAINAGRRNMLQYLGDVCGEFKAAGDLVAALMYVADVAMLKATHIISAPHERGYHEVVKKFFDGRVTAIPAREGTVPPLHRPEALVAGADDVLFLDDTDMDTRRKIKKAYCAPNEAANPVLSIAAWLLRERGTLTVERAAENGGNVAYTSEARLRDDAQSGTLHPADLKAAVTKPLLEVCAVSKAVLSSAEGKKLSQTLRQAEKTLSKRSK
Kind of test: Trypanosoma cruzi tyrosyl tRNA synthetase (TcYRS) _High Tyrosine SOP. Note: in the data most compounds retested in dose-response had high values. It is filed as functional. Particulars: 30 µM.

For test [10], the target named is T4, Tyrosyl-tRNA synthetase, putative (Trypanosoma cruzi (strain CL Brener)). Kind of test: Trypanosoma cruzi tyrosyl tRNA synthetase (TcYRS) SOP. In kind it is functional. The settings on record: 30 µM.
For test [11], the target named is Chromo domain-containing protein 1 (Saccharomyces cerevisiae (strain ATCC 204508 / S288c) (Baker's yeast)) (UniProt P32657). Kind of test: ScCHD-1 Enzyme Inhibition Assay. Note: in the data most compounds retested in dose-response had high values. The settings on record: 30 µM. In kind it is functional.

Structures are written as SMILES. For some of these results: Measured potencies and affinities stand elsewhere.

Chromo domain-containing protein 1 (Saccharomyces cerevisiae (strain ATCC 204508 / S288c) (Baker's yeast)), sequence (P32657 whole entry, the tested form may be a part): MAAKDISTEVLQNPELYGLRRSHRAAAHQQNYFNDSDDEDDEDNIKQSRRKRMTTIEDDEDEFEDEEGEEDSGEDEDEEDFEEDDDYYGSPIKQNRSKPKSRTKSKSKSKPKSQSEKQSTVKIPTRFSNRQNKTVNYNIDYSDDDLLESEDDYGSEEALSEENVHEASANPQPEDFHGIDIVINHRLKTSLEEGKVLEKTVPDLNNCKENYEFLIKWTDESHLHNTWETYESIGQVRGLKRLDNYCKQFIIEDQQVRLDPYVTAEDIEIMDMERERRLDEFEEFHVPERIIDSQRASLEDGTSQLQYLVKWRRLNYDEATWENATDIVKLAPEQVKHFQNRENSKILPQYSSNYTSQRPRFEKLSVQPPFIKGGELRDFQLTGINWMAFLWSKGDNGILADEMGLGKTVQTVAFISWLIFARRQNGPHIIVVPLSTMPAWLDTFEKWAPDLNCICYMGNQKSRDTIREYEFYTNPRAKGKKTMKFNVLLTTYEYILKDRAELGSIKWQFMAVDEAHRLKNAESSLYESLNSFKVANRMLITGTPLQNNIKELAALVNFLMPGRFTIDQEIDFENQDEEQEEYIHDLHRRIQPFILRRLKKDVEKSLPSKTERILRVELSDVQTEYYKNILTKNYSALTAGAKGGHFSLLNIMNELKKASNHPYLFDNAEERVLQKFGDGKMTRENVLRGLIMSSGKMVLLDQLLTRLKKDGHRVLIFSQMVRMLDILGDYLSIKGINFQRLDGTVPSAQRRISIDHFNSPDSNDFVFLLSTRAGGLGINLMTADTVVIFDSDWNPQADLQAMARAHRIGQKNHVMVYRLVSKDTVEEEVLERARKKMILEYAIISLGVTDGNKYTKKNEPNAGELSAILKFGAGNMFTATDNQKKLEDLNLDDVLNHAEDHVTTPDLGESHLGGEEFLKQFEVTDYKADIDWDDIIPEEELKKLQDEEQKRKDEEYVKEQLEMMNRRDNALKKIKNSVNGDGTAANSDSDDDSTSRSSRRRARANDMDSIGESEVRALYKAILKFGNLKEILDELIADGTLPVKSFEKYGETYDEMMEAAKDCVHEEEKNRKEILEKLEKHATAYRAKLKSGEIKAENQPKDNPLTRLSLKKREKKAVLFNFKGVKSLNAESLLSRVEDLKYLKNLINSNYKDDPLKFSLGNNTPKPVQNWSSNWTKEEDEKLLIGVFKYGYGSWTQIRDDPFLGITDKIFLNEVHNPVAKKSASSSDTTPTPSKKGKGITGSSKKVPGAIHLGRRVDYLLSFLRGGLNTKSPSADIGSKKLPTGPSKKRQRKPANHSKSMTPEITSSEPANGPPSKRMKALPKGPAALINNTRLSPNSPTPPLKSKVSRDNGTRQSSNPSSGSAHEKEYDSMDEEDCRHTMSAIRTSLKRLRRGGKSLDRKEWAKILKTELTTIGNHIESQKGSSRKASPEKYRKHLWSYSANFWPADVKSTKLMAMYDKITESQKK
Protein translocase subunit SecA (Escherichia coli (strain K12)), sequence (P10408 whole entry): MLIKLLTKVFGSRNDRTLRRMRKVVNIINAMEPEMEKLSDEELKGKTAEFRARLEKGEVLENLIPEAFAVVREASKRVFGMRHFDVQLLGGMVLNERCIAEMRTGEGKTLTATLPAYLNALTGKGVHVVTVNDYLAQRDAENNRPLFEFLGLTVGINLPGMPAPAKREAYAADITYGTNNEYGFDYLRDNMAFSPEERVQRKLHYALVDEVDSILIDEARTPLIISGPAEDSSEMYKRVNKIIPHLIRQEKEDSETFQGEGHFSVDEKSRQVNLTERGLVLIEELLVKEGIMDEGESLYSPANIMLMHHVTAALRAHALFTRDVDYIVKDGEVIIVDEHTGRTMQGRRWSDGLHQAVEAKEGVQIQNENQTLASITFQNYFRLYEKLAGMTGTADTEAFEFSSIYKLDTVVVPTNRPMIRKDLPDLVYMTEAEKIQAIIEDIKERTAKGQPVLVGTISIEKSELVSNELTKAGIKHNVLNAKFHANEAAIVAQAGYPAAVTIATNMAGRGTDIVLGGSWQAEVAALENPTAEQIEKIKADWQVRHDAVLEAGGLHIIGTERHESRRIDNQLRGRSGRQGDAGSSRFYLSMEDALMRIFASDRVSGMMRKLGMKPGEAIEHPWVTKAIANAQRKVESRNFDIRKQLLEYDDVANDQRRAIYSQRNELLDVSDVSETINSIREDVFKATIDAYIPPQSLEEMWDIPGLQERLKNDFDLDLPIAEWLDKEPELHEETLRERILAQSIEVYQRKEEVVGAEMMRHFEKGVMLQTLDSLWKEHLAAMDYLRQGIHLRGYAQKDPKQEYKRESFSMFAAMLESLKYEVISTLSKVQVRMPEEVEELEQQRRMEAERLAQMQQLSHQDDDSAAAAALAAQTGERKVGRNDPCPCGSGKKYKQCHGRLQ
Sialic acid-binding Ig-like lectin 9 (Homo sapiens), sequence (Q9Y336 whole entry): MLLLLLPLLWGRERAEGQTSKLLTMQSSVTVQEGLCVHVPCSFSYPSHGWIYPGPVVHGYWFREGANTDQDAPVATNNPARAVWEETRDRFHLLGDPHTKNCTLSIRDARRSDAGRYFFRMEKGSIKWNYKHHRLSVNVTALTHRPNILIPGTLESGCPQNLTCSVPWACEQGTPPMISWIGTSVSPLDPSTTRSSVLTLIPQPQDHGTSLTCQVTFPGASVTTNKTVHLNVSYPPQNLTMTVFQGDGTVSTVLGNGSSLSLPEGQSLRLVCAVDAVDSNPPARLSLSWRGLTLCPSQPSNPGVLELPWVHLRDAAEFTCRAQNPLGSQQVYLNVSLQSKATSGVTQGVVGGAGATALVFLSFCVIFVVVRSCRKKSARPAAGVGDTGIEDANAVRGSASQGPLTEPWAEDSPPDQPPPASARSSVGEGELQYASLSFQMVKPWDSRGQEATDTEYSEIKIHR

In the case of `CO[C@H]1CCN(Cc2cccc(C)n2)[C@@H]2CN(Cc3cccnc3)C[C@H]12`, the Percent Effect in test [1] is -4.37%; in test [2], 13.7%; in test [3] it was -4.89%; in test [4] it was 7.4%; in test [5], 12.3%; in [6] it was -3.99%. Moreover, the Percent Effect is 15.5% in test [7]; 6.58% in [8]; 5.21% in test [9]; 6.17% in test [10]; -8.06% in test [11].
Regarding `COCCc1noc(CN(C)C(=O)c2cccc(N3CCCC3=O)c2)n1`, the Percent Effect in test [1] is -2.59%; in [2], -2.53%; in [3], 0.707%; in test [4] it was 3.91%; in test [5] it was -1.23%; in test [6] it was -0.38%. The Percent Effect in test [7] is -0.246%; in test [8] it was -3.22%; in test [9] it was -0.493%; in test [10], -3.8%; in test [11], -1.74%.
On to `CN(C)c1ccc(CN(CCCn2ccnc2)Cc2c[nH]cn2)cc1`, for which the Percent Effect in [1] was -6.31%; in test [2] it was 17.6%; in test [3] it was -10.4%; in test [4] it was 5.43%; in test [5], 3.16%; in test [6], -6.26%. Further, the Percent Effect in test [7] is 12.5%; in [8], 8.69%; in test [9] it was 8.6%; in test [10], 19.5%; in test [11] it was -30.5%.
For the compound `COc1ccccc1CNC(=O)N1CCCC(c2nncn2C)C1` (stereo not drawn), the Percent Effect in [1] was -3.81%; in [2], 13.2%; in test [3] it was -5.69%; in test [4], 4.78%; in [5] it was 0.654%; in [6], 1.08%. The Percent Effect in [7] is 6.85%; in test [8], 5.9%; in test [9], 7.39%; in test [10], 23.5%; in test [11], -3.47%.
Regarding `Cn1cccc1C(=O)N1CCCC2(CCN(CCN3CCCC3)C2=O)C1` (stereo not drawn), the Percent Effect in [1] was -6.99%; in [2] it was 2.6%; in test [3], 0.774%; in test [4], 9.32%; in test [5], -1.48%; in [6] it was -4.14%. The Percent Effect is 7.65% in [7]; 11.9% in [8]; -2.15% in [9]; -1.24% in test [10]; 0.981% in test [11].
Take `CC(C)CN1CCc2[nH]cnc2C12CCN(C(=O)c1cccnc1)CC2`: the Percent Effect in test [1] was -8.51%; in [2], 0%; in [3], -4.57%; in test [4] it was 3.2%; in test [5] it was -3.99%; in test [6] it was -1.56%. Besides, the Percent Effect is 14.3% in test [7]; 12.4% in [8]; -3.83% in [9]; -6.17% in test [10]; -6.87% in [11].
For the compound `CC(O)CN1CCC(CNCc2cccc(C(N)=O)c2)CC1` (stereo not drawn), the Percent Effect is -1.81% in test [1]; 18.9% in test [2]; -22.5% in test [3]; 11% in test [4]; 3.11% in [5]; -6.01% in test [6]. Besides, the Percent Effect in test [7] is 6.67%; in [8], 10.6%; in test [9], 8.37%; in test [10] it was 16.1%; in [11], -10%.
For the compound `Cc1nc(C)n(CC2CCCCN2Cc2ncc(C(C)(C)C)o2)n1` (stereo not drawn), the Percent Effect is -2.22% in test [1]; 31.2% in test [2]; -8% in test [3]; -3.37% in [4]; 5.62% in [5]; -2.13% in test [6]. In addition, the Percent Effect is 19.1% in test [7]; 10.5% in [8]; 7.77% in test [9]; 24.4% in test [10]; -10.7% in test [11].
